Source: PubChem BioAssay (NCI)
This is part of a sample that, as a whole, favours compounds with a hit. Of some 79,000 tested, about 15% had one in any assay. Activity calls are given as the source filed them. Cut-off read from the data, not from the text of the source: active = growth inhibition above about 70%; inactive = the rest. Where a SMILES comes first, the peptide text is derived from it. [ ]: non-standard residue; d: D form. The star is where a group is joined. ξ: configuration not given here. ξV = CC(C)C(N)C(=O)O; ClAc = O=C(CCl)*

Tests used:
[1] = NCI Yeast Anticancer Drug Screen. Data for the rad50 strain (AID 155);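 note: 0% = growth of vehicle-only cultures of the same strain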; settings: S. cerevisiae rad50 strain growth inhibition; at 50.0 µM; hits give high values
Method in brief: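 Yeast carrying a defined DNA repair defect were exposed to test compounds, and growth was compared with vehicle-treated controls to give percent inhibition.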

[2] = NCI Yeast Anticancer Drug Screen. Data for the mec2-1 strain (AID 157); settings: S. cerevisiae mec2-1 strain, at 50.0 µM, hits give high values
Method in brief: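 Mutant yeast (mec2-1) grown with compound; growth inhibition relative to vehicle control reported.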

[3] = NCI Yeast Anticancer Drug Screen. Data for the mlh1 rad18 strain (AID 175); settings: S. cerevisiae mlh1 rad18 strain growth inhibition; at 50.0 µM; hits give high values
Method in brief: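 Genetically defined yeast (DNA repair-deficient) exposed to compounds; growth inhibition determined relative to vehicle.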

[4] = NCI Yeast Anticancer Drug Screen. Data for the sgs1 mgt1 strain (AID 161);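 note: 0% = growth of cultures given vehicle only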; settings: S. cerevisiae sgs1 mgt1 strain, at 50.0 µM, hits give high values
Method in brief: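 Yeast cells carrying a defined DNA-repair defect were exposed to test compounds. Growth inhibition was measured relative to vehicle-treated controls.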

[5] = NCI Yeast Anticancer Drug Screen. Data for the cln2 rad14 strain (AID 165);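 note: 0% = growth equal to vehicle treated cultures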; settings: S. cerevisiae cln2 rad14 strain, at 50.0 µM, hits give high values
Method in brief: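 Readout is yeast growth inhibition versus vehicle-treated controls, using a strain with cln2 and rad14 alterations exposed to compound.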

[6] = NCI Yeast Anticancer Drug Screen. Data for the bub3 strain (AID 167); settings: S. cerevisiae bub3 mutant strain, at 50.0 µM, hits give high values
Method in brief: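 Compounds were applied to a genetically altered yeast strain carrying a cell-cycle control defect. Growth inhibition was scored against vehicle-treated controls.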

Measured: growth inhibition

c1ccc2c(c1)OCCOCCOc1ccccc1OCCOCCO2
inactive: [1] 3.15% | [2] 10.8% | [3] 15.1%

COc1ccccc1N1C(=O)CC(Sc2ccccc2N)C1=O (centres undefined)
inactive: [1] -2.4% | [2] -19.4% | [3] 13.1%

Cc1cccc(NNC(=S)Nc2ccccc2)c1
inactive: [1] 18.1% | [2] -14.8% | [3] 5.05%

CCOc1ccc(/C=N/NS(=O)(=O)c2ccc(C)cc2)cc1
inactive: [1] -3.6% | [2] -34.5% | [3] -8.2%

Cc1ccc(-c2noc(CC(=O)c3ccc([N+](=O)[O-])cc3)n2)cc1
inactive: [1] 14.4% | [2] 5.85% | [3] 38.8%

Fc1ccccc1Nc1n[nH]c(=S)s1
inactive: [1] 55.9% | [2] 56.7% | [3] 38.8%

O=C(O)/C=C\C(=O)Nc1ccccc1NC(=O)/C=C/C(=O)O
inactive: [1] 3.45% | [2] -26.1% | [3] -16.2%

COc1ccc(-c2cc(=O)c3c(ccc4ccccc43)o2)cc1
inactive: [1] 21.6% | [2] 3.4% | [3] 7%

O=C(O)c1ccccc1Oc1ccccc1C(=O)O
inactive: [1] -8.75% | [2] -22.9% | [3] -22.6%

O=[N+]([O-])c1ccc2nc3c4ccccc4c4ccccc4c3nc2c1
inactive: [1] 53.1% | [2] -1.1% | [3] 3.65%

CCOc1ccc(Br)cc1C=O
inactive: [1] 54.2% | [2] 17.4% | [3] 45.1%

CCOc1ccc(NC(=S)NC2CCCCCCCCCCC2)cc1
inactive: [1] 15.7% | [2] 10.1% | [3] 32.9%

CCOc1ccc(Br)cc1/C=N/NS(=O)(=O)c1ccc(C)cc1
inactive: [1] 46.7% | [2] 29.1% | [3] 8.35%

Cc1ccc(S(=O)(=O)Nc2ccccc2C2Nc3ccccc3C(=O)O2)cc1 (centres undefined)
inactive: [1] -23.5% | [2] -7.4% | [3] -13.1%

O=C1c2ccccc2C(=O)N1/N=C/c1ccc2c(c1)OCO2
inactive: [1] 22.5% | [2] 10.2% | [3] 18.4%

S=C(NNc1ccccc1)NC1CCCCC1
inactive: [1] 7.35% | [2] -37.2% | [3] -8.6%

NC(=O)C(c1ccccc1)N1CCCC1 (centres undefined)
inactive: [1] 2.05% | [2] -17.9% | [3] -0.55%

N/C(Cc1ccc(N)cc1)=N\O
inactive: [1] -17.4% | [2] -13.6% | [3] -13.8%

CC(C)C(NC(=O)CNC(=O)CCl)C(=O)O (centres undefined) (ClAc-Gly-[ξV]-OH)
inactive: [1] 7.6% | [2] -16.5% | [3] 4.1%

CC1OC23CCCCC2C(C#N)(C#N)C1(C#N)C(=N)O3 (centres undefined)
inactive: [1] 3.65% | [4] -36% | [5] -22.9% | [6] -35% | [3] 2.95%

Cc1ccc(N2CCOC2=O)cc1N1CCOC1=O
inactive: [1] -8.3% | [2] -32.6% | [3] -10.7%

CC/C(=C\c1cccc([N+](=O)[O-])c1)C(=O)O
inactive: [1] -9.65% | [3] -5.55%

OC1CCC2CN3CCc4c([nH]c5ccccc45)C3CC2C1 (centres undefined)
inactive: [1] 23.6% | [2] -9.5% | [3] 27.8%

COc1cc(/C=N\Nc2ccccc2[N+](=O)[O-])cc(OC)c1OC
inactive: [1] -11.4% | [3] -12.9%

CC(=O)C(C(C)=O)c1ccccc1
inactive: [1] -5.15% | [4] 3.05% | [6] 4.05% | [3] -5.75%

CN(Cc1ccccc1)Cc1ccccc1
inactive: [1] 8.4% | [2] -3.9% | [3] 14.7%

Oc1ccccc1C=Nc1ccccc1C(F)(F)F
inactive: [1] -7.3% | [2] -19.9% | [3] 25.2%

Cc1ccc(-c2noc(C)n2)cc1
inactive: [1] -12.9% | [4] -2.75% | [5] -14.2% | [6] 4% | [3] 9.2%

CCO/C=C1\SC(=S)N(c2ccc(C(=O)O)cc2)C1=O
inactive: [1] -6.05% | [2] -16.3% | [3] 13.2%

COC(=O)C(C(=O)C(=O)NC1Nc2ccc(C)cc2S1)c1nc2ccc(Cl)cc2[nH]c1=O (centres undefined)
inactive: [1] 18.2% | [5] 21.1% | [6] 13.2% | [3] 28.9%
